Several values for one entry are separate records, joined by “and”; a condition that tells them apart may be missing. Equal entries are not always repeated. Screen size: about 340,000 compounds; about 1,000 (0.29%) were called active. These entries were drawn from the full list. Measured potencies and affinities stand elsewhere. Values without a mark were called inactive. Rule as the data show it: inconclusive = inhibition above about 27% without an active follow-up result; inactive = below that.
experiment: NS1A inhibition, H1N1 influenza, cell based functional assay (AID 504329); conditions: percent inhibition, at 12.5 µM, stronger effect = higher value

| SMILES | inhibition |
| --- | --- |
| N#Cc1cc(-c2cccc(Cl)c2)c[nH]c1=O | 3.18% |
| Cc1ccc(C(=O)Nc2cccc(C(=O)NCc3ccco3)c2)cc1 | 0.66% |
| COc1ccc(C(=O)NCCSCc2cccc(Cl)c2)cc1OC | -9.42% |
| O=C(CCN1CCN(c2ccc(F)cc2)CC1)Nc1ccc(F)cc1 | 8.96% |
| CC(C)(C)c1cc(C(=O)N2CCc3ccccc32)ccn1 | -21.7% |
| CC(=O)Nc1sc(C)c(C)c1C(=O)OCC(=O)NC(C)c1ccccc1 (stereo not given) | -5.54% |
| Cc1ccc(S(=O)(=O)Nc2nc3ccccc3nc2NCC2CCCO2)cc1C (stereo not given) | -0.91% |
| O=C1CC(c2ccc(O)cc2)Oc2cc(O)ccc21 (stereo not given) | -6.8% |
| O=C(COc1ccccc1)N[C@@H]1c2ccccc2CC[C@H]1OCc1ccccc1 | -3.28% |
| COc1ccc(C(CCN2CCCC(C)C2)c2c(OC)cc(OC)c3c(-c4ccccc4)cc(=O)oc23)cc1 (stereo not given) | 10.3% |
| CCN(CC)CCC(c1cc(OC)c(OC)c(OC)c1)c1c(OC)cc(OC)c2c(-c3ccccc3)cc(=O)oc12 (stereo not given) | -1.61% |
| CCN(CC)CCC(c1ccc2c(c1)OCO2)c1c(OC)cc(OC)c2c(-c3ccccc3)cc(=O)oc12 (stereo not given) | 15.2% |
| COc1cc(OC)c2c(-c3ccccc3)cc(=O)oc2c1C(CCN1CCOCC1)c1ccc(N(C)C)cc1 (stereo not given) | 9.77% |
| COc1ccc(C(CCN2CCCCC2)c2c(OC)cc(OC)c3c(-c4ccccc4)cc(=O)oc23)cc1 (stereo not given) | 3.17% |
| COc1cc(OC)c2c(-c3ccccc3)cc(=O)oc2c1C(CCN1CCCC(C)C1)c1ccc2c(c1)OCO2 (stereo not given) | 17.6% |
| O=C(NCCc1ccccn1)c1ccc(NS(=O)(=O)c2ccc(F)cc2)cc1 | -1.36% |
| COc1cccc(OCC(=O)NNC(=O)c2ccc3ccccc3c2O)c1 | 3.46% |
| CS(=O)(=O)N1N=C(c2ccco2)CC1c1ccco1 (stereo not given) | 0.65% |
| CC(NC(=O)CN(c1cccc(C(F)(F)F)c1)S(=O)(=O)c1ccc(Cl)c([N+](=O)[O-])c1)c1ccccc1 (stereo not given) | -1.19% |
| N#Cc1ccc(C(=O)Nc2cccc3ccccc23)c(F)c1 | 4.06% |
| CN1C(N)=NC(=O)/C1=C/c1ccc(OC(F)(F)F)cc1 | -2.53% |
| CCOC(=O)c1ccccc1NC(=O)CN(c1ccccc1OCC)S(C)(=O)=O | 0.08% |

| SMILES | inhibition |
| --- | --- |
| Cc1ccc(NC(=O)C2CCN(S(=O)(=O)c3ccc(C(C)(C)C)cc3)CC2)cc1S(=O)(=O)N1CCOCC1 | -3.38% |
| CCCN(CCC)S(=O)(=O)c1ccc(NS(C)(=O)=O)cc1 | -0.06% |
| Cc1ccc(Cl)cc1NC1=C/C(=N\S(=O)(=O)c2cccs2)c2ccccc2C1=O | 17.4% and 16.6% |
| COC(=O)c1ccccc1NC(=O)c1cccs1 | 11.6% |
| Cc1ccccc1NC1=C/C(=N\S(=O)(=O)c2ccc(C(=O)O)cc2)c2ccccc2C1=O | 4.65% |
| COC(=O)c1cccc(NS(=O)(=O)c2cccs2)c1C | 1.41% |
| COC(=O)c1cc(NS(=O)(=O)c2cccs2)cc(NS(=O)(=O)c2cccs2)c1 | -13.7% |
| O=C(O)c1ccc(S(=O)(=O)/N=C2\C=C(Nc3ccccc3F)C(=O)c3ccccc32)cc1 | 14.7% |
| COc1ccccc1S(=O)(=O)Cc1ccc(C(=O)N2CCN(c3ccc(C)cc3)C(C)C2)o1 (stereo not given) | 9.7% |
| CC(C)COC(=O)c1ccccc1C(=O)OCC(C)C | 2.41% |
| COC(=O)c1ccc2c(c1O)C(=O)c1ccccc1C2=O | 4.41% |
| CCN(CC)c1ccc(O)c(C=Nc2ccc(C)c(C)c2)c1 | -19.5% |
| COc1ccc2c(O)c(-c3c(C)cc(C)cc3C)c(=O)[nH]c2c1 | 10.4% |
| COc1ccc(/C=C(/NC(=O)c2ccco2)C(=O)Nc2ccc(C(=O)O)cc2)cc1 | -7.59% |
| O=C(O)c1ccc(N2CCc3ccccc32)c([N+](=O)[O-])c1 | 4.7% |
| COC(CNC(=O)c1ccc(N2CCc3ccccc32)c([N+](=O)[O-])c1)OC | 10.7% |
| COCC(COS(N)(=O)=O)C(C)C (stereo not given) | 9.46% |
| CCc1nc(N2CCN(C(=O)c3ccccc3)CC2)c2c3c(sc2n1)CCCC3 | 2.27% |
| Cc1c2ccccc2cc[n+]1CCCS(=O)(=O)[O-] | 5.16% |
| CCOc1ccc(C(=O)Nc2ncn[nH]2)cc1 | -3.3% |
| COc1cc(NCc2ccccc2)c2ncn(C(C)C)c2c1 | 0.83% |
| CCC(CO)Oc1cc(NCc2ccccc2)c2ncn(C(C)C)c2c1 (stereo not given) | 3.05% |

| SMILES | inhibition |
| --- | --- |
| Cc1ccc2c(c1)c(N=Nc1cccc(C(=O)O)c1)c(O)n2C | -0.45% |
| CC(=O)Nc1nonc1NC(=O)COc1ccccc1 | -0.08% |
| CCC(C)[C@H](NC(=O)[C@@H]1Cc2c([nH]c3ccccc23)C2c3ccccc3C(=O)N21)C(=O)NCC1CCCO1 (stereo not given in full) | 0.06% |
| C=CCOC(=O)C1=C(C)Nc2nc3ccccc3n2C1c1ccncc1 (stereo not given) | -21.4% |
| Cc1cccc(/C=N/NC(=O)CN2CCCCCCC2)c1 | 5.95% |
| O=C(CN1CCCc2ccccc21)N/N=C/c1c(O)ccc2ccccc12 | -3.7% |
| Cc1ccc2cc(/C=N/NC(=O)CN3CCCCC3)c(Cl)nc2c1 | 1.44% |
| O=C(CN1CCOCC1)N/N=C/c1c(O)ccc2ccccc12 | 14.4% |
| COc1cc2oc3ccccc3c2cc1N(CC(=O)N(C)C)S(=O)(=O)c1ccc(C)cc1 | 1.98% |
| CCCCc1nnc(NC(=O)c2ccc(OCc3c(C)noc3C)cc2)s1 | 3.77% |
| CCOC(=O)N1CCN(C(=O)c2ccc3c(Cl)c4c(nc3c2)CCCC4)CC1 | -2.68% |
| CSCC[C@H](NC(=O)OC(C)(C)C)C(=O)N1CCC(C(=O)N[C@@H](C)C(=O)NC(C)c2ccccc2)CC1 (stereo not given in full) | 4.49% |
| CCc1ccc(CN(C)C(=O)c2ccc3c(=O)n4c(nc3c2)CCC4)cc1 | -7.99% |
| COc1cccc2c1C(=O)c1c(O)c3c(c(O)c1C2=O)C[C@@](O)(C(=O)CO)C[C@@H]3O[C@H]1C[C@H](N)[C@H](O)[C@H](C)O1 | 20.3% |
| COc1cccc2c1C(=O)c1c(O)c3c(c(O)c1C2=O)CC(O)(C(=O)CO)CC3OC1CC(N(C)C)C(O)C(C)O1 (stereo not given) | 18.7% |
| COc1cccc2c1C(=O)c1c(O)c3c(c(O)c1C2=O)CC(O)(C(C)=O)CC3OC1CC(O)C(O)C(C)O1 (stereo not given) | 20.6% |
| COc1cccc2c1C(=O)c1c(O)c3c(c(O)c1C2=O)CC(O)(C(C)=O)CC3OC1CC(N(C)C)C(O)C(C)O1 (stereo not given) | 19.1% |
| CCCCC(=O)OCC(=O)C1(O)Cc2c(O)c3c(c(O)c2C(OC2CC(NC(=O)C(F)(F)F)C(O)C(C)O2)C1)C(=O)c1c(OC)cccc1C3=O (stereo not given) | 14.4% |
| C/C(=N\NC(=O)c1ccc(Cl)c(Cl)c1)c1cccc(NC(=O)C(C)C)c1 | -0.88% |
| COc1cccc2c1C(=O)c1c(O)c3c(c(O)c1C2=O)C[C@](O)(C(C)=O)C[C@H]3O[C@@H]1C[C@@H](N)[C@@H](O)[C@@H](C)O1 | 24.5% |
| COc1cccc2c1C(=O)c1c(O)c3c(c(O)c1C2=O)C[C@@](O)(C(=O)CO)C[C@@H]3OC1CC(N)C(O)C(C)O1 (stereo not given in full) | 15% |
| COC(=O)CC1=C(C(=O)OC)C(c2ccc3c(c2)OCO3)C(C#N)=C(N)O1 (stereo not given) | -5.88% |

| SMILES | inhibition |
| --- | --- |
| Cc1cc(C)c(NC(=O)c2ccc(CN3CCc4ccccc4C3)cc2)c(C)c1 | 12.4% |
| COc1ccccc1/C=C/C=C1\Oc2c(ccc(O)c2CN2CCN(CCO)CC2)C1=O | 6.54% |
| CC(C)n1cc(C#N)c(N)n1 | -24.1% |
| Cc1ccc2c(CN3CCCCC3C)cc(=O)oc2c1C (stereo not given) | -6.02% |
| O=C(COC(=O)c1cccc(O)c1)Nc1ccc(Cl)cc1C(=O)c1ccccc1 | -7.75% |
| CSC1=NCCN1C(=O)c1c(-c2c(F)cccc2Cl)noc1C | -23.1% |
| Cc1ccc(C2C(N)C(=O)N2c2ccc(C)cc2)cc1 (stereo not given) | -20.6% |
| Cc1ccc(NC(=O)CN(C)C(=O)Cc2ccc(Cl)c(Cl)c2)cc1 | 9.85% |
| Cc1ccc(S(=O)(=O)NNC(=O)c2cnn(-c3ccc(Cl)cc3)c2C(F)(F)F)cc1 | -16.4% |
| Cc1cccc(C)c1NC(=O)CN(C)C(=O)c1cccc(S(=O)(=O)N2CCN(c3ccccc3)CC2)c1 | 1.58% |
| COc1ccc(/C=C/C=C2\N=C(SC)SC2=O)cc1 | 18% |
| NC1=NC(=O)/C(=C/C=C/c2cccs2)S1 | -14.1% |
| CC(C)CCNC(=O)CCc1nnc2n(CCCOC(C)C)c(=O)c3ccccc3n12 | -5.28% |
| Cc1ccc(SCCN)cc1C | 8.4% |
| O=C1CC(c2ccccc2)CN1 (stereo not given) | -20.7% |
| COc1cc(CNC2CCC(C)C2)cc(OC)c1 (stereo not given) | 4.05% |
| Cc1ccc(SC2=C(Sc3ccc(C)cc3)C(=O)c3ccccc3C2=O)cc1 | 4.19% |
| Cc1ccc(NC2=CC(=O)C(=O)c3ccccc32)cc1 | 2.25% |
| NC(=O)CC(NC(=O)Cc1cccc2ccccc12)c1ccc(N2CCc3ccccc3C2)c([N+](=O)[O-])c1 (stereo not given) | 14.5% |

Reference: PubChem BioAssay AID504329 (Southern Research Specialized Biocontainment Screening …, 2011)
